Source: PubChem
ATXN2 expr inh = reduces ATXN2 reporter expression in HEK-293 cells. HEK-293 ATXN2-luciferase reporter, luminescence, 24 h. 360,000 compounds, 0.72% hits. Potency, µM (doses to about 57 µM), for the others: at the highest dose activity change, negative = inhibition, most hits filed as inhibitors. AID 1745845; note: potency is the fitted concentration of half-maximal effect; % is set by controls: 0 for no effect and ±100 for the full control effect; nearly all actives have a fitted effect of over 55% in size
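qHTS (up to 57 uM final) was run with 24 h compound exposure of reporter cells at 37 °C. Each well was multiplexed: SteadyGlo luminescence measured ATXN2-luciferase expression after a fluorogenic Gly-Phe-AFC viability readout (25 uM final).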
HepG2 tox-1 = kills HepG2 cells in TGF-b inhibitor counter-screen; 410,000 compounds, 0.76% hits; Potency, µM (top dose mostly 46.1 µM), inactives show at the top dose activity change, negative = cytotoxicity, hits mostly cytotoxic; HepG2 CAGA-GFP viability, ATP luminescence, 18 h; note: potency is the fitted concentration of half-maximal effect
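CellTiter-Glo luminescence gave cytotoxicity after 18 hours at 37 degrees C. The cells were HepG2 CAGA-GFP in 1% FBS DMEM, stimulated with 500 pg/mL TGF-beta after compound addition. %Activity was normalised to no-cell wells (complete cell-killing) and DMSO (no toxicity), and curves were fitted and classified.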
TGFb SMAD3 inh = TGF-b pathway inhibition | HepG2 CAGA-GFP TGF-b/SMAD3 reporter, GFP fluorescence, 18 h; TGF-beta stimulated, 500 pg/mL final | Potency, µM (highest dose often 46.1 µM), inactives show at the top dose activity, negative = inhibition, actives largely listed as inhibitors | 410,000 compounds, 1.2% hits | AID 588855; note: potency is the fitted concentration of half-maximal effect; % is set by controls: 0 for no effect and ±100 for the full control effect; nearly all actives have a fitted effect of over 65% in size
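First, reporter cells (HEPG2 CAGA-GFP) rested 2 h at 37 degrees C. Next, compounds were pinned in and TGF-beta added to 500 pg/mL final. After 18 h, GFP was imaged per cell and summed per well.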
LDHA block = inhibitors of human lactate dehydrogenase A; P00338; purified LDHA, NADH/diaphorase-resazurin fluorescence; active compounds read low; activity change, % (values are at about 110 or 230 µM); 480,000 compounds, 0.15% hits; in the data active = activity change below about -30%; inconclusive = mostly about -25% to -30%;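 note: plate controls were DMSO wells for no effect and wells without enzyme for full effect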
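Remaining NADH was detected by diaphorase (0.133 mg/mL) converting 37 µM resazurin to fluorescent resorufin, read at 0 and 20 minutes. The preceding 5-minute room-temperature reaction used 2 nM LDHA, 0.2 mM sodium pyruvate and 0.06 mM NADH at pH 7.4.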
mIDH1 inhibitor = blocks human mutant IDH1 R132H enzyme | O75874 | IDH1-R132H enzyme, NADPH consumption, diaphorase/resazurin fluorescence | Potency, µM (series often up to 76.6 µM), for the others: top-dose activity change, negative = inhibition, most hits filed as inhibitors | 390,000 compounds, 0.093% hits; note: potency is the fitted concentration of half-maximal effect; % is set by controls: 0 for no effect and ±100 for the full control effect; nearly all actives have a fitted effect of over 65% in size
Target sequence (O75874 whole entry R132H, stated change not applied): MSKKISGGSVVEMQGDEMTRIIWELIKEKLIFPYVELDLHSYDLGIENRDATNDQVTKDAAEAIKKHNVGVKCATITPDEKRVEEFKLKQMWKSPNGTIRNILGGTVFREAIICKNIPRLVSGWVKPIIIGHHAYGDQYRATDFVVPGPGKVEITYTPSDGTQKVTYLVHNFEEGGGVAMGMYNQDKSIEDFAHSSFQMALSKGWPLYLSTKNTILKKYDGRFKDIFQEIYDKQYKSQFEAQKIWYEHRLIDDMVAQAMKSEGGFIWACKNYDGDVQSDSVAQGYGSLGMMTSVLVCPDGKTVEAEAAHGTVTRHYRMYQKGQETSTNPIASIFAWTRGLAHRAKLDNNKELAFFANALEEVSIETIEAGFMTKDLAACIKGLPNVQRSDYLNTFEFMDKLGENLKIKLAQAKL
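IDH1-R132H (0.5 ug/mL dispensed) in pH 7.5 Tris buffer was preincubated 30 min with compound, then given a substrate mix of 0.016 mM NADPH and 2 mM alpha-KG for 80 min at room temperature; remaining NADPH was read by diaphorase/resazurin fluorescence.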
ATXN viability = reduces viability in counter-screen for ATXN expression inhibitors | S2 cells (HEK-293 line with an ATXN2-luciferase reporter) viability, CellTiter-Fluor protease fluorescence, 24 h | AID 651635 | Potency, µM (titrated, usually from 56.7 µM), hits mostly cytotoxic | 400,000 compounds, 0.49% hits; note: potency is the fitted concentration of half-maximal effect; nearly all actives have a fitted effect of over 40% in size
TGFb confirm = confirmation of TGF-b signaling inhibitors in HepG2 reporter cells; shares compounds with TGFb SMAD3 inh; HepG2 CAGA-GFP TGF-b reporter, GFP fluorescence, 18 h; cells stimulated with TGF-beta, 500 pg/mL; Potency, µM (series often up to 46.1 µM), without a hit: at the highest dose activity, negative = inhibition, most hits filed as inhibitors; 1,600 compounds, 63% hits; AID 720534; note: potency is the fitted concentration of half-maximal effect; % is set by controls: 0 for no effect and ±100 for the full control effect; nearly all actives have a fitted effect of over 65% in size
HepG2 tox-2 = HepG2 cytotoxicity, TGF-b inhibitor counterscreen; shares compounds with TGFb SMAD3 inh; HepG2 CAGA-GFP viability, ATP luminescence, 18 h; cells stimulated with TGF-beta, 500 pg/mL; Potency, µM (highest dose often 46.1 µM), without a hit: at the highest dose activity, negative = cytotoxicity, usual class: inhibitors; 1,600 compounds, 27% hits; note: potency is the fitted concentration of half-maximal effect; % is set by controls: 0 for no effect and ±100 for the full control effect; nearly all actives have a fitted effect of over 70% in size
CCL64 TGFb inh = blocks TGF-b signaling in CCL64 reporter cells; shares compounds with TGFb SMAD3 inh; CCL64 CAGA-GFP reporter, TGF-b stimulated, GFP fluorescence, 18 h; Potency, µM (series often up to 46.1 µM), without a hit: at the top dose activity, negative = inhibition, most hits filed as inhibitors; 1,600 compounds, 41% hits; note: potency is the fitted concentration of half-maximal effect; nearly all actives have a fitted effect of over 65% in size
TGFb COP inh = validation of TGF-b inhibitors in HepG2 COP promoter reporter. shares compounds with TGFb SMAD3 inh. HepG2 COP-GFP TGF-b reporter, GFP fluorescence, 18 h; cells stimulated by added recombinant TGF-beta. Potency, µM (top dose mostly 46.1 µM), inactives show at the highest dose activity, negative = inhibition, usual class: inhibitors. 1,600 compounds, 3% hits; note: potency is the fitted concentration of half-maximal effect; nearly all actives have a fitted effect of over 70% in size
An asterisk follows results filed as active; i = inactive; u = inconclusive; x = not tested or not shown. This is a sample that favours compounds with a hit; in the whole collection about 2.2% have one here. Unless noted, calls come from the whole dose curve; as a rule, active = well fitted curve in the direction sought with a large enough effect; inconclusive = small, poorly fitted or top-dose-only effect, or another doubt; inactive = no such curve, though single readings can be large; an effect the other way counts as inactive or inconclusive.

SMILES	ATXN2 expr inh	HepG2 tox-1	TGFb SMAD3 inh	LDHA block	mIDH1 inhibitor	ATXN viability	TGFb confirm	HepG2 tox-2	CCL64 TGFb inh	TGFb COP inh
CCCCCn1c(N)c(C(=O)NCc2cccs2)c2nc3ccccc3nc21	-17%	-3%	-8%	8	4%	i	x	x	x	x
COc1ccc(NC(=O)c2c(C)nn(Cc3ccccc3Cl)c2Cl)cc1Cl	-12%	-2%	2%	-7	-10%	u	x	x	x	x
NC(=Nc1ccccc1)Nc1ccccc1	8%	-8%	8.9µM*	-3	4%	u	9.2µM*	u	u	44%
CCC1(OC(=O)CN)C(=O)OCc2c1cc1n(c2=O)Cc2cc3ccccc3nc2-1 (stereo not drawn)	0.0095µM*	-20%	2.2µM*	-5	0%	x	1.2µM*	0.58µM*	2.3µM*	9%
Cn1cc(C(=O)OCC(=O)NC2CCCCCCC2)c2ccccc21	x	x	x	3	x	x	x	x	x	x
CCOC(=O)c1c(C)n(Cc2ccccc2)c2ccc(OC(C)=O)cc12	x	x	x	0	x	x	x	x	x	x
COc1ccc(-n2nnnc2C(CCc2ccccc2)N2CCC(n3c(=O)[nH]c4ccccc43)CC2)cc1 (stereo not drawn)	u	-20%	11µM*	-10	x	10µM*	u	-28%	u	8%
CCCCn1c(N)c(C(=O)NCc2cccs2)c2nc3ccccc3nc21	-30%	-82%	10µM*	10	6%	i	u	-25%	u	6%
O=C1NCN(c2ccccc2)C12CCN(C(c1cc3ccccc3o1)c1nnnn1C1CCCCC1)CC2 (stereo not drawn)	u	-111%	10µM*	3	x	u	18µM*	u	23µM*	u
CCOC(=O)c1c(C)n(Cc2ccccc2)c2ccc(OCC(O)Cn3nc(C)cc3C)cc12 (stereo not drawn)	-18%	-10%	14µM*	5	5%	u	21µM*	u	15µM*	40%
CCc1ccc(CNCCc2ccc(OC)cc2)cc1	x	x	x	-4	x	x	x	x	x	x
c1coc(CNCCc2c[nH]c3ccccc23)c1	2%	-16%	5%	0	-4%	i	x	x	x	x
COc1ccc(S(=O)(=O)N2c3ccc(F)cc3CCC2C)cc1 (stereo not drawn)	x	-28%	6.3µM*	-1	0%	u	4.1µM*	-7%	5.8µM*	-16%
Cc1[nH]c2ccc(OC(F)(F)F)cc2c1CCNCc1ccc(Cl)cc1	20µM*	11µM*	10µM*	-6	-5%	u	u	u	u	u
CCc1c(-c2ccccc2)nc2ccccc2c1C(=O)N1CCC2(CC1)OCCO2	-9%	11%	17%	-2	2%	i	x	x	x	x
CC1=C(N2CC2)C(=O)C(CO)=C(N2CC2)C1=O	0.12µM*	-110%	0.32µM*	37	16%	2.7µM*	0.1µM*	0.21µM*	-113%	-87%
CC(=NCCc1c[nH]c2ccccc12)c1c(O)n(Cc2ccccc2)c(=O)[nH]c1=O	u	31%	11µM*	-3	2%	i	21µM*	-28%	u	-4%
COc1ccc2c(c1)c(C(=O)O)c(C)n2C(C)C	-10%	12%	14%	-2	2%	i	x	x	x	x
COc1ccc(OC)c(C(O)C2CCCCN2)c1 (stereo not drawn)	10%	-9%	9%	-8	6%	i	x	x	x	x
CN(Cc1ccccc1)C(=O)Cn1c(=O)oc2cc(S(=O)(=O)NCc3ccccc3)ccc21	-14%	-32%	-29%	0	14%	i	x	x	x	x
O=C(c1ccccc1F)c1cn(Cc2ccccc2)c2ccccc12	13%	1%	-4%	0	4%	i	x	x	x	x
Nc1ncnc2c1ccn2[C@@H]1O[C@H](CO)[C@@H](O)[C@H]1O	1.1µM*	1µM*	0.45µM*	-7	-2%	3.2µM*	0.58µM*	0.92µM*	0.82µM*	45%
NC(=S)c1cn(C2OC(CO)C(O)C2O)c2ncnc(N)c12 (stereo not drawn)	x	-37%	0.32µM*	-3	-9%	u	0.26µM*	0.16µM*	0.46µM*	44%
CN(C)c1ccc(-c2ccc(N(C)C)cc2)cc1	x	x	x	2	x	x	x	x	x	x
C[C@]12CCC(=O)C[C@@H]1CC[C@@H]1[C@@H]2CC[C@@]2(C)[C@H]1CC[C@]2(C)O	x	x	x	x	x	i	x	x	x	x
CC(C)c1ccc(N2C(=O)NC(=O)/C(=C\C=C\c3ccco3)C2=O)cc1	u	1%	10µM*	-10	0%	28µM*	4.1µM*	7.3µM*	5.8µM*	34%
Fc1ccc(C[n+]2c(-c3ccccc3)cc(-c3ccccc3)cc2-c2ccccc2)cc1	u	-5%	u	u	-1%	u	x	x	x	x
CC(=O)OC1(C)CC(C)C(=O)C(C(O)CC2CC(=O)NC(=O)C2)C1 (stereo not drawn)	0.03µM*	-33%	-92%	-1	12%	u	0.052µM*	0.13µM*	0.021µM*	5%
COc1ccc(-n2nnnc2C(c2ccccc2OC(F)(F)F)N2CCC(n3c(=O)[nH]c4ccccc43)CC2)cc1 (stereo not drawn)	u	-6%	11µM*	2	x	u	5.8µM*	u	u	66%
